The test system of experiment [1] is Wnt5a (protein binding on small-molecule microarray). Description: Wnt5a binders on small-molecule microarray, primary screen, biophysical, 635/667 nm fluorescence (AID 1142).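 Also: fluorescence read at 667 nm with signal to noise per printed feature.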 Conditions: 635 nm fluorescence, higher = more signal.
The nature of experiment [2]: cell viability in Huh7 cells, primary screen, cytotoxicity control for HCV replication inhibitor project, CellTiter-Glo luminescence, basal, 48 h (AID 1143).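 Also: Huh7 hepatoma cells carrying a hepatitis C replication reporter with no stimulus; test concentration not given here.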 Conditions: Huh7 HCV replicon, higher = more signal, called active from +8 up or from −8 down.
Experiment [3] is described as follows: P. aeruginosa biofilm formation inhibitors, primary screen, PAO1 strain, BacTiter-Glo luminescence, LB-PBS (AID 1144). Conditions: 12 h, higher = more signal.
A short description of experiment [4]: CREB reporter modulators without forskolin, primary screen, cell-based, PC12, CRE-LacZ reporter, unstimulated (AID 1145). Conditions: no forskolin, luminescence, 4.5 h, higher = more signal, called active from +8 up or from −8 down.
Experiment [5] can be described thus: CREB reporter modulators under forskolin, primary screen, cell-based, PC12, CRE-LacZ reporter, forskolin-stimulated (AID 1146).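 Also: PC12 cells with 6xCRE LacZ reporter stimulated by forskolin 10 µM; beta-galactosidase reporter signal reflecting CREB driven transcription.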 Conditions: luminescence, 4.5 h, higher = more signal, called active from +8 up or from −8 down.
Experiment [6] addresses Streptavidin (Streptomyces avidinii) (UniProt P22629). Kind of experiment: streptavidin binders on small-molecule microarray, primary screen, artefact control for SMM compound annotation, biophysical, 635/667 nm fluorescence (AID 1147).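 Also: signal reflects streptavidin binding to arrayed compounds as a control protein.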 Conditions: streptavidin binding, higher = more signal.
Experiment [7] is described as follows: small-molecule binders of probe aInhba, primary screen, biochemical, small-molecule microarray, 635/667 nm fluorescence (AID 1148).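 Also: score merges 667nm spot fluorescence with signal-to-noise for antibody binding to printed compounds.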 Conditions: higher = more signal.
Experiment [8] deals with Torsin-1A (Homo sapiens) (UniProt O14656). Kind of experiment: torsin A binders from cell lysate, primary screen, small-molecule microarray, wild-type, 635/667 nm (AID 1149). Conditions: COS7 hTOR1A-WT lysate, 635 nm fluorescence, higher = more signal.
Torsin-1A (Homo sapiens), sequence (O14656 whole entry, looked up): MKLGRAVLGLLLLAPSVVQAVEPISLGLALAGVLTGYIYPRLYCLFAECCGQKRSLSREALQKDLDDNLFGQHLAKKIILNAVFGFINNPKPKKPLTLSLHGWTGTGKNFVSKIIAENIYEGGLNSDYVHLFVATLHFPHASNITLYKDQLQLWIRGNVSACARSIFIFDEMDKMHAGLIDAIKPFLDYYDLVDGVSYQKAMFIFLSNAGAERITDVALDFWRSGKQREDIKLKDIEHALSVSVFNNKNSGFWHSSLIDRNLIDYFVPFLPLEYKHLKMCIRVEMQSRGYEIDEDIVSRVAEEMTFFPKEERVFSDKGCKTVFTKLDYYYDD
For experiment [9] the target is unchanged. Description: small-molecule binders of mutant TOR1A in lysate, primary screen, cell lysate, small-molecule microarray, COS7 lysate, 635/667 nm fluorescence (AID 1150).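 Also: score pools 667 nm emission and signal to noise measuring lysate protein binding.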 Conditions: COS7 hTOR1A mutant lysate, 635 nm fluorescence, higher = more signal.
Experiment [10] has as its system Sonic hedgehog protein (Shh). Kind of experiment: small-molecule binders of Shh protein, primary screen, biochemical, small-molecule microarray, 635/667 nm fluorescence (AID 1151).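 Also: Shh protein binding to compounds spotted on small-molecule microarray slides; score combines spot fluorescence intensity with signal-to-noise across triplicate slides.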 Conditions: small-molecule microarray binding, 635 nm fluorescence; higher = more signal.
Experiment [11] is described as follows: E. coli DRC41 culture turbidity changes, primary screen, E. coli filamentation inducer project, strain DRC41, OD650, 48 h (AID 1152).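 Also: E. coli MC1000 strain DRC41 lacking acrAB efflux pump and sulA.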 Conditions: E. coli DRC41 (acrAB sulA), higher = more signal, called active from +8 up or from −8 down.
The nature of experiment [12]: small-molecule binders of probe aLefty1, primary screen, biochemical, small-molecule microarray, 635/667 nm fluorescence (AID 1153).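 Also: score merges spot fluorescence with signal-to-noise ratio from the scanned slide images.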 Conditions: higher = more signal.
The nature of experiment [13]: PSAC antagonists in infected red cells, primary screen, cell-based, P. falciparum Indochina, OD700, 1 h (AID 1154). Conditions: P. falciparum Indochina infected RBC osmotic lysis, higher = more signal, called active from +8 up or from −8 down.
Experiment [14] is described as follows: PSAC antagonists in infected red cells, primary screen, cell-based, P. falciparum Indochina, OD700, 2 h (AID 1155).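 Also: lysis reports solute entry through the parasite surface anion channel PSAC; channel blockers reduce lysis of infected cells.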 Conditions: P. falciparum Indochina infected erythrocytes, osmotic lysis OD700; higher = more signal, called active from +8 up or from −8 down.
A short description of experiment [15]: osmotic lysis modulators in infected erythrocytes, primary screen, PSAC antagonist project, cell-based, P. falciparum Indochina, OD700, 3 h (AID 1156). Conditions: higher = more signal, called active from +8 up or from −8 down.
Experiment [16] is described as follows: PSAC antagonists in infected red cells, primary screen, cell-based, P. falciparum Indochina, OD700, 18 h (AID 1157). Conditions: P. falciparum Indochina infected erythrocytes, osmotic lysis OD700, 18 h; higher = more signal, called active from +8 up or from −8 down.
Experiment [17] can be described thus: modulators of S6 phosphorylation in cells, primary screen, cell-based, A549, cytoblot, luminescence, serum-stimulated (AID 1158).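 Also: serum-stimulated A549 lung adenocarcinoma cells; signal is phosphorylated S6 detected by cytoblot immunostaining with HRP secondary.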 Conditions: A549 phospho-S6 cytoblot, 5 h, higher = more signal.
The target of experiment [18] is NADPH oxidase 2 (Homo sapiens) (UniProt P04839). Description: NOX2-dependent H2O2 signal modulators, primary screen, NOX inhibitor project, cell-based, HEK293-NOX2, PMA-stimulated, Amplex Red fluorescence (AID 1159). Also: test concentration not given here. Conditions: 45 min, higher = more signal, called active from +8 up or from −8 down.
NADPH oxidase 2 (Homo sapiens), sequence (P04839 whole entry, looked up): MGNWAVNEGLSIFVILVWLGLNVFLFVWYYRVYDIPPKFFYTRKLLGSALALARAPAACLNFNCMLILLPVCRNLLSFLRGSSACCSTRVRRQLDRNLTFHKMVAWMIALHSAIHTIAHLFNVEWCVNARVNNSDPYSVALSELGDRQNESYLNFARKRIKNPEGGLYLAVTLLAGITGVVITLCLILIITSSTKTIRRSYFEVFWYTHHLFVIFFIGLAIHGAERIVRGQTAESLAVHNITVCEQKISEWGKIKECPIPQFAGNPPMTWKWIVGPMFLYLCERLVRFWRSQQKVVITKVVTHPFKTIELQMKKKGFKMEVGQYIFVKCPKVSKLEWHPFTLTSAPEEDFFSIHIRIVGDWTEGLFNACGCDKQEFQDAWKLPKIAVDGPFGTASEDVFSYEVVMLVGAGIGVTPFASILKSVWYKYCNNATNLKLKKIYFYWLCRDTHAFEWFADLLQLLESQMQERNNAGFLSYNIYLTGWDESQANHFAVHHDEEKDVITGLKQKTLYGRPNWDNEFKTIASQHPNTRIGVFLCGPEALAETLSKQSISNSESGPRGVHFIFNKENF
Experiment [19] addresses NADPH oxidase 4 (Homo sapiens) (UniProt Q9NPH5). Kind of experiment: NOX4-dependent H2O2 signal modulators, primary screen, NOX inhibitor project, cell-based, HEK293-NOX4, tetracycline-induced, Amplex Red fluorescence (AID 1160). Conditions: 45 min, higher = more signal, called active from +8 up or from −8 down.
In experiment [20] the target is NADPH oxidase 5 (Homo sapiens) (UniProt Q96PH1). Kind of experiment: NOX5-dependent H2O2 signal modulators, primary screen, NOX inhibitor project, cell-based, HEK293-NOX5, Amplex Red fluorescence (AID 1161). Conditions: HEK293-NOX5, ionomycin, 45 min, higher = more signal.
NADPH oxidase 5 (Homo sapiens), sequence (Q96PH1 whole entry, looked up): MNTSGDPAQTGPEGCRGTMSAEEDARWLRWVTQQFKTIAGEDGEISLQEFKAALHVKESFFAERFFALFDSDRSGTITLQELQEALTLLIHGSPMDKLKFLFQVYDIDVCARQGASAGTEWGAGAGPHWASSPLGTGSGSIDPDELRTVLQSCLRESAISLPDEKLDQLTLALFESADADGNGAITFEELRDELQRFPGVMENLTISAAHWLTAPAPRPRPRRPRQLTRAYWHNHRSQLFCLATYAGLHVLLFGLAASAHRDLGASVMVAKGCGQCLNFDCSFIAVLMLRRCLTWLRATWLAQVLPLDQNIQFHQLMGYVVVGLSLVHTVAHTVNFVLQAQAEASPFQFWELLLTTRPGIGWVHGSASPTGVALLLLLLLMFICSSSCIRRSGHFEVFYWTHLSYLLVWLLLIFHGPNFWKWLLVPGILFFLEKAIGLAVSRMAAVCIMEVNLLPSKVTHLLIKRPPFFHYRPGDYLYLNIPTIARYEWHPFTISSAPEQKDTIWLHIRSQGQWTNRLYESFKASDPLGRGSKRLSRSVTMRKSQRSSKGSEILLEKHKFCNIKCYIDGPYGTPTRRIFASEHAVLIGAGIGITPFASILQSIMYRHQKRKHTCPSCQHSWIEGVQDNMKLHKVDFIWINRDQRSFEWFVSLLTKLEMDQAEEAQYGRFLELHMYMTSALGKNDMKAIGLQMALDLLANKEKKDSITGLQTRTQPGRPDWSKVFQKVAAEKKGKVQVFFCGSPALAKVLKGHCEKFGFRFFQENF

Calls of active or inactive are those of the source. Unless noted, no rule for the calls is given here.

Streptavidin (Streptomyces avidinii), sequence (P22629 whole entry, looked up): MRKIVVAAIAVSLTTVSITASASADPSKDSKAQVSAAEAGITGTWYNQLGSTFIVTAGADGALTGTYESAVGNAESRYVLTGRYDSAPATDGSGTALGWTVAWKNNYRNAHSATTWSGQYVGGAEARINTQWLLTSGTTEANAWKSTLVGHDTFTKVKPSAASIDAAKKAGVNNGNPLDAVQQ
NADPH oxidase 4 (Homo sapiens), sequence (Q9NPH5 whole entry, looked up): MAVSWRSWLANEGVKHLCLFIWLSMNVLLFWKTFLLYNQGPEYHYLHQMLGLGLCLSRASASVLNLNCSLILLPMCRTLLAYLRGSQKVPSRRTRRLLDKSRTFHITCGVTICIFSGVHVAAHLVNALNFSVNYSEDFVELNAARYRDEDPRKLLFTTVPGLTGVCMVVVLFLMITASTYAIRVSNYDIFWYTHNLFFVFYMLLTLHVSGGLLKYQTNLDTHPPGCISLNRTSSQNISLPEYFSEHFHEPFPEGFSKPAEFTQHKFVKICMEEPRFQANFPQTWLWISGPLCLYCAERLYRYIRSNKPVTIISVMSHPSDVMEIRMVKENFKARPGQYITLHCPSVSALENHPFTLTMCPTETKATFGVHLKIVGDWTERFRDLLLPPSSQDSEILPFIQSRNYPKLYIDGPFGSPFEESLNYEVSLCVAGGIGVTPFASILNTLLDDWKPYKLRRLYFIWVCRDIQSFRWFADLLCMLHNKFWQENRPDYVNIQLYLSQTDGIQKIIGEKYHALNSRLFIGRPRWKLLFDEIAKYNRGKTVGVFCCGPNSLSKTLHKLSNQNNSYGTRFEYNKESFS

As for `COC(=O)C(CC#Cc1ccc2c(c1)[C@]1(C(=O)N2)[C@H](c2ccccc2OCCO)N2[C@H](c3ccccc3)[C@H](c3ccccc3)OC(=O)[C@H]2[C@@H]1C(=O)N1CCN(c2ncccn2)CC1)C(=O)OC`, the composite z-score in experiment [1] was 0.253; in [6], 1.06; in experiment [7], -0.0695; with Torsin-1A (Homo sapiens) [8], 1.03; with Torsin-1A (Homo sapiens) [9], 0.498; in [10] it was 1.11. For the same molecule, the composite z-score in experiment [12] was -0.0984. In addition, the z-score in experiment [2] was -4.92 (inactive); in [3] it was -0.321 (inactive); in experiment [4], -0.375 (inactive); in experiment [5], 2.68 (inactive); in [11], -0.577 (inactive); in experiment [13] it was 3.02 (inactive). For the same molecule, the z-score in [14] is 1.49 (inactive); in experiment [15] it was 0.928 (inactive); in [16] it was 0.565 (inactive); in [17], -0.512; in experiment [18] it was 0.803 (inactive); in experiment [19], 0.849 (inactive). This molecule also had a z-score in experiment [20] of 2.23.
Regarding `C=C(CCCC)C(=O)CC[C@H](OC(=O)c1ccccc1-c1ccccc1C(=O)O)c1cccc(OCCO)c1`, the composite z-score is -0.151 in [1]; -0.352 in experiment [6]; -0.179 in [7]; 0.259 with Torsin-1A (Homo sapiens) [8]; 0.114 with Torsin-1A (Homo sapiens) [9]; 0.847 in [10]. In addition, the composite z-score in experiment [12] was -0.147. Besides, the z-score was -0.548 (inactive) in experiment [2]; -0.77 (inactive) in experiment [3]; 0.434 (inactive) in experiment [4]; 5.04 (inactive) in experiment [5]; -0.497 (inactive) in [11]; 8.46 (active) in experiment [13]. Further, the z-score in experiment [14] was 1.77 (inactive); in [15], 1.97 (inactive); in experiment [16] it was 0.478 (inactive); in experiment [17] it was -0.363; in experiment [18], 0.976 (inactive); in [19], -0.462 (inactive). In addition, the z-score in [20] was -1.74.
As for `COc1ccc(CCNC(=O)[C@@]2(C)c3ccccc3C(=O)N(Cc3ccc(OC(F)(F)F)cc3)[C@H]2c2ccc(CO)cc2)cc1`, the composite z-score is 0.887 in [1]; -0.535 in experiment [6]; -0.166 in experiment [7]; 0.43 with Torsin-1A (Homo sapiens) [8]; 1.43 in the experiment with Torsin-1A (Homo sapiens) [9]; 1.23 in [10]. This molecule registered a composite z-score in [12] of -0.588. In addition, the z-score in experiment [2] is -4.18 (inactive); in experiment [3], 0.175 (inactive); in [4], -0.179 (inactive); in [5] it was 0.175 (inactive); in [11], -0.933 (inactive); in [13], 7.22 (inactive). Moreover, the z-score in [14] was 1.67 (inactive); in experiment [15], 1.79 (inactive); in [16] it was 1.16 (inactive); in experiment [17] it was 0.029; in experiment [18], -0.61 (inactive); in experiment [19], -0.547 (inactive). Moreover, the z-score in experiment [20] is -1.23.
For the molecule `C[C@]1(C(=O)NC2CC2)c2ccccc2C(=O)N(Cc2cc(F)cc(C(F)(F)F)c2)[C@H]1c1ccc(CO)cc1`, the composite z-score in experiment [1] was -0.76; in experiment [6], -0.827; in [7], -0.242; with Torsin-1A (Homo sapiens) [8], -2.36; in the experiment with Torsin-1A (Homo sapiens) [9], 0.416; in experiment [10], 1.62. In experiment [12], this molecule yielded a composite z-score of -0.351. The z-score in experiment [2] is -2.15 (inactive); in experiment [3] it was -1.05 (inactive); in [4], 0.764 (inactive); in experiment [5] it was 0.864 (inactive); in experiment [11] it was 0.256 (inactive); in [13], 3.02 (inactive). In addition, the z-score is 0.334 (inactive) in [14]; 0.678 (inactive) in [15]; 0.597 (inactive) in experiment [16]; 0.0446 in experiment [17]; -0.0377 (inactive) in experiment [18]; -0.978 (inactive) in experiment [19]. In [20], this molecule showed a z-score of -1.46.

For the origin of these results see PubChem BioAssay.
